Several values for one entry are separate records, joined by “and”; a condition that tells them apart may be missing. Equal entries are not always repeated. Inconclusive results are not listed. Where a call stands in place of a potency, no number is given. Activity calls are given as the source filed them. Calls come from the whole dose curve; as a rule, active = well fitted cell-killing curve with a large enough effect in the repeat runs; inconclusive = weak or mixed curves, or effect the other way; inactive = no such curve, though single readings can be large or run the other way.
Potency is the fitted concentration of half-maximal effect.

The assay in a line: qHTS assay to identify small molecule antagonists of the thyroid receptor (TR) signaling pathway - cell viability counter screen (AID 743064). Note: nearly all actives have a fitted effect of over 50% in size. To be noted: GH3.TRE-Luc viability, CellTiter-Fluor, 24 h; series mostly up to 70.3 µM. The essentials:
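CellTiter-Fluor readout, 30 min at 37 °C/5% CO2, following 23.5 h incubation of GH3.TRE-Luc cells with test compound and 1 nM T3 (final).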
For orientation: Quantitative high-throughput screening tests each substance at several concentrations.
For the compound `O=C(Cl)OCCOCCOC(=O)Cl`, the Potency entry was “inactive”. On the same count and under the same terms, to `Nc1cccc2ccccc12` belongs “inactive”; to `c1ccc2c(c1)-c1cccc3cccc-2c13`, “inactive”. Still for that read-out and setting: for `CCC1(CCC(C)C)C(=O)NC(=O)NC1=O` the value was “inactive”.

Turning to `O=C1NC(=O)C(=O)C(=O)N1`, the Potency result is “inactive”. The same measure, in the same setting: to `Clc1ccc(Cl)c(Cl)c1` belongs “inactive”; to `[Cl-].[Cl-].[Hg+2]`, 1.33 µM (active) and 1.36 µM (active) and 243 nM (active). As for `CN1CC[C@]23c4c5ccc(O)c4O[C@H]2[C@@H](O)C=C[C@H]3[C@H]1C5`, the Potency result is “inactive”. Same read-out and setting: for `COc1ccc(C(=O)c2c(C)n(CCN3CCOCC3)c3ccccc23)cc1` the value was “inactive”. Same read-out and setting: to `O=C1c2ccccc2C(=O)N1SC(Cl)(Cl)Cl` belongs 4.27 µM (active) and 2.17 µM (active); to `O=C(O)c1cc(I)cc(I)c1I`, “inactive”. On to `CCCCNC(=O)OCC#CI`, for which the Potency was 6.82 µM (active) and 4.33 µM (active).

As to `CCC1(C2=NCCN2)Cc2ccccc2O1` (centres undefined), the Potency result is “inactive”. Turning to `O=C(O)C(Cl)(Cl)Br`, the Potency result was “inactive”. Same read-out and setting: to `CCC1CCC(=O)O1` (centres undefined) belongs “inactive”; to `C[CH2][Hg][S]c1ccccc1C(=O)O`, 298 nM (active) and 273 nM (active). On the same count and under the same terms, to `CCCCCCCCn1sccc1=O` belongs 6.13 µM (active) and 5.09 µM (active); to `CC1(C)[C@H](C(=O)O[C@H](C#N)c2cccc(Oc3ccccc3)c2)[C@@H]1C=C(Br)Br`, “inactive”. On to `CCCCCCCCCCCCN=C(N)N`, for which the activity change, negative = cytotoxic was -13.9% [at 3.79 µM] (inactive). On to `CCCCCCCCP(=O)(O)O`, for which the Potency result was “inactive”. Turning to `CN1C[C@H](C(=O)N[C@]2(C)O[C@@]3(O)[C@@H]4CCCN4C(=O)[C@H](Cc4ccccc4)N3C2=O)C=C2c3cccc4[nH]cc(c34)C[C@H]21`, the Potency result was “inactive”. Same read-out and setting: to `CNC(=O)Oc1cccc(N=CN(C)C)c1` belongs “inactive”; to `O=C(O)C(O)C(O)C(=O)O` (centres undefined), “inactive”; to `C=CCc1ccc(OC(=O)Cc2ccccc2)c(OC)c1`, “inactive”. For the compound `Cc1ncc(C[n+]2csc(CCO)c2C)c(N)n1`, the Potency result is “inactive”. Still for that read-out and setting: to `O=C1CC[C@@]2(O)[C@H]3Cc4ccc(O)c5c4[C@@]2(CCN3CC2CC2)[C@H]1O5` belongs “inactive”. Still for that read-out and setting: for `C[C@]12CC[C@H]3[C@@H](CCC4=CC(=O)CC[C@@H]43)[C@@H]1CC[C@@H]2OC(=O)CCc1ccccc1` the value was “inactive”; for `O=C(O)COc1cc(Cl)c(Cl)cc1Cl`, “inactive”; for `CCCN(CCOc1c(Cl)cc(Cl)cc1Cl)C(=O)n1ccnc1`, 62.4 µM (active).

Consider `CN(C)C(=O)Nc1cccc(OC(=O)NC(C)(C)C)c1`, for which the Potency entry is “inactive”. Regarding `O=[N+]([O-])/C=C/c1ccccc1`, the Potency was 13.9 µM (active) and 9.69 µM (active). Still for that read-out and setting: for `CC(C)(C)CC(C)(C)c1ccc(O)cc1` the value was 23.7 µM (active) and 25 µM (active); for `Nc1ccccc1C(=O)OCCc1ccccc1`, “inactive”; for `CC(C)CCCCCCCOC(=O)c1ccccc1C(=O)OCCCCCCCC(C)C`, “inactive”. On the same count and under the same terms, to `O=C(O)CCCOc1ccc(Cl)cc1Cl` belongs “inactive”. Still for that read-out and setting: to `COC1=CC(=O)O[C@@H](/C=C/c2ccc3c(c2)OCO3)C1` belongs “inactive”; to `CC(C)(C)OOC(C)(C)CCC(C)(C)OOC(C)(C)C`, “inactive”.

For the compound `CC(C)[C@@H](C(=O)O[C@@H](C#N)c1cccc(Oc2ccccc2)c1)c1ccc(Cl)cc1`, the Potency result is “inactive”. Still for that read-out and setting: to `C[C@@H]1C[C@@H]([C@H](O)CC2CC(=O)NC(=O)C2)C(=O)[C@@H](C)C1` belongs 0.237 µM (active).

The values above are taken from PubChem BioAssay (Tox21).
